Hit rate of the full screen: of about 5,500 compounds, about 2,000 (36%) were called active. About 18% were inconclusive and are not listed. Rule as the data show it: active = normalized growth mostly below about 0.91 (no sharp cut-off); inconclusive = no clear call, values can overlap the other calls; inactive = mostly above about 0.92. Some of the results follow.
Test: chemical genetic growth profiling, strain panel (AID 1159580);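 also: tested at 20 µM; growth read once vehicle control cultures reached saturation at 30 °C; 1 = growth at the plate median or of vehicle wells; lower values mean less growth of the strain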
Conditions: growth OD

Measured: normalized growth

CC(=O)OCC(=O)[C@@]12OC3(CCCC3)O[C@@H]1CC1C3CCC4=CC(=O)C=C[C@]4(C)[C@@]3(F)[C@@H](O)C[C@@]12C (some centres not stated)
inactive: S. cerevisiae deletion strains, locus YJR075W, strain HOC1, hits give low values 1.01 | S. cerevisiae deletion strains, locus YKL009W, strain mrt4, hits give low values 0.967 | S. cerevisiae deletion strains, locus YKL068W, hits give low values 0.991 | S. cerevisiae deletion strains, locus YKL085W, strain MDH1 (second series), hits give low values 0.994 | S. cerevisiae deletion strains, locus YKL085W, strain MDH1, hits give low values 0.994 | S. cerevisiae deletion strains, locus YKL160W, strain elf1, hits give low values 1.01 | S. cerevisiae deletion strains, locus YKL190W, strain CNB1, hits give low values 0.997 | S. cerevisiae deletion strains, locus YKR001C, strain vps1, hits give low values 0.985 | S. cerevisiae deletion strains, locus YKR026C, strain gcn3, hits give low values 1.02 | S. cerevisiae deletion strains, locus YKR091W, strain srl3, hits give low values 1.01 | S. cerevisiae deletion strains, locus YLL001W, strain dnm1, hits give low values 1 | S. cerevisiae deletion strains, locus YLL026W, hits give low values 1.01 | S. cerevisiae deletion strains, locus YLL041C, strain sdh2, hits give low values 1.02 | S. cerevisiae deletion strains, locus YLR027C, strain aat2, hits give low values 1.01 | S. cerevisiae deletion strains, locus YLR039C, strain RIC1, hits give low values 0.94 | S. cerevisiae deletion strains, locus YLR058C, strain SHM2, hits give low values 1.01 | S. cerevisiae deletion strains, locus YLR102C, strain apc9, hits give low values 0.992 | S. cerevisiae deletion strains, locus YLR113W, strain HOG1, hits give low values 0.989 | S. cerevisiae deletion strains, locus YLR221C, strain rsa3, hits give low values 1.01 | S. cerevisiae deletion strains, locus YLR258W, strain gsy2, hits give low values 1.02 | S. cerevisiae deletion strains, locus YLR262C, strain YPT6 (second series), hits give low values 1 | S. cerevisiae deletion strains, locus YLR262C, strain YPT6, hits give low values 0.961 | S. cerevisiae deletion strains, locus YLR268W, strain sec22, hits give low values 0.958 | S. cerevisiae deletion strains, locus YLR320W, strain mms22, hits give low values 1.02 | S. cerevisiae deletion strains, locus YLR330W, strain CHS5, hits give low values 1.01 | S. cerevisiae deletion strains, locus YLR342W, strain FKS1 (second series), hits give low values 1.05 | S. cerevisiae deletion strains, locus YLR342W, strain FKS1, hits give low values 1.02 | S. cerevisiae deletion strains, locus YLR357W, strain rsc2, hits give low values 1.04 | S. cerevisiae deletion strains, locus YLR370C, strain arc18, hits give low values 1.02 | S. cerevisiae deletion strains, locus YLR371W, strain rom2, hits give low values 0.984 | S. cerevisiae deletion strains, locus YLR384C, strain iki3, hits give low values 1.01 | S. cerevisiae deletion strains, locus YLR418C, strain cdc73, hits give low values 0.944 | S. cerevisiae deletion strains, locus YML016C, strain PPZ1, hits give low values 1.02 | S. cerevisiae deletion strains, locus YML032C, strain rad52, hits give low values 0.968 | S. cerevisiae deletion strains, locus YML120C, strain ndi1, hits give low values 1.02 | S. cerevisiae deletion strains, locus YML124C, strain tub3, hits give low values 0.988 | S. cerevisiae deletion strains, locus YMR058W, strain fet3, hits give low values 1.02 | S. cerevisiae deletion strains, locus YMR078C, strain ctf18, hits give low values 1 | S. cerevisiae deletion strains, locus YMR125W, strain sto1, hits give low values 1.03 | S. cerevisiae deletion strains, locus YMR129W, hits give low values 1.02 | S. cerevisiae deletion strains, locus YMR205C, strain PFK2, hits give low values 1.02 | S. cerevisiae deletion strains, locus YMR223W, strain ubp8, hits give low values 1.01 | S. cerevisiae deletion strains, locus YMR231W, strain pep5, hits give low values 1.01 | S. cerevisiae deletion strains, locus YMR263W, strain SAP30, hits give low values 1.01 | S. cerevisiae deletion strains, locus YMR307W, strain GAS1, hits give low values 1.11 | S. cerevisiae deletion strains, locus YNL067W, strain RPL9B, hits give low values 1 | S. cerevisiae deletion strains, locus YNL071W, strain lat1, hits give low values 1.01 | S. cerevisiae deletion strains, locus YNL128W, strain TEP1, hits give low values 1.03 | S. cerevisiae deletion strains, locus YNL153C, strain GIM3, hits give low values 0.996 | S. cerevisiae deletion strains, locus YNL183C, strain NPR1, hits give low values 0.954 | S. cerevisiae deletion strains, locus YNL209W, strain ssb2, hits give low values 1.01 | S. cerevisiae deletion strains, locus YNL233W, strain BNI4, hits give low values 1.01 | S. cerevisiae deletion strains, locus YNL248C, strain rpa49, hits give low values 0.978 | S. cerevisiae deletion strains, locus YNL250W, strain rad50, hits give low values 0.994 | S. cerevisiae deletion strains, locus YNL271C, strain bni1, hits give low values 0.984 | S. cerevisiae deletion strains, locus YNL298W, strain CLA4, hits give low values 0.982 | S. cerevisiae deletion strains, locus YNL307C, strain MCK1, hits give low values 0.992 | S. cerevisiae deletion strains, locus YNL322C, strain KRE1 (second series), hits give low values 1.03 | S. cerevisiae deletion strains, locus YNL322C, strain KRE1, hits give low values 1.01 | S. cerevisiae deletion strains, locus YNR049C, strain mso1, hits give low values 1.03 | S. cerevisiae deletion strains, locus YNR052C, strain pop2, hits give low values 0.99 | S. cerevisiae deletion strains, locus YOL006C, strain TOP1, hits give low values 1.01 | S. cerevisiae deletion strains, locus YOL012C, strain htz1 0.599 | S. cerevisiae deletion strains, locus YOL147C, strain pex11, hits give low values 1 | S. cerevisiae deletion strains, locus YOR001W, strain rrp6, hits give low values 1.02 | S. cerevisiae deletion strains, locus YOR061W, strain CKA2, hits give low values 1.01 | S. cerevisiae deletion strains, locus YOR069W, strain VPS5, hits give low values 1.01 | S. cerevisiae deletion strains, locus YOR070C, strain gyp1, hits give low values 1.02 | S. cerevisiae deletion strains, locus YOR080W, strain dia2, hits give low values 1.04 | S. cerevisiae deletion strains, locus YOR083W, strain WHI5, hits give low values 0.998 | S. cerevisiae deletion strains, locus YOR106W, strain vam3, hits give low values 1.01 | S. cerevisiae deletion strains, locus YOR136W, strain idh2, hits give low values 0.981 | S. cerevisiae deletion strains, locus YOR144C, strain elg1, hits give low values 0.991 | S. cerevisiae deletion strains, locus YOR184W, strain ser1, hits give low values 0.983 | S. cerevisiae deletion strains, locus YOR231W, strain MKK1, hits give low values 0.963 | S. cerevisiae deletion strains, locus YOR265W, strain rbl2, hits give low values 1.02 | S. cerevisiae deletion strains, locus YOR270C, strain vph1, hits give low values 0.921 | S. cerevisiae deletion strains, locus YOR290C, strain snf2, hits give low values 1.01 | S. cerevisiae deletion strains, locus YOR316C, strain cot1, hits give low values 1 | S. cerevisiae deletion strains, locus YPL051W, strain arl3, hits give low values 1.02 | S. cerevisiae deletion strains, locus YPL055C, strain LGE1, hits give low values 1.01 | S. cerevisiae deletion strains, locus YPL078C, strain atp4, hits give low values 1.01 | S. cerevisiae deletion strains, locus YPL106C, strain sse1, hits give low values 1.1 | S. cerevisiae deletion strains, locus YPL240C, strain hsp82, hits give low values 1.01 | S. cerevisiae deletion strains, locus YPL241C, strain CIN2, hits give low values 1.01 | S. cerevisiae deletion strains, locus YPL256C, strain CLN2, hits give low values 0.975 | S. cerevisiae deletion strains, locus YPR119W, strain clb2, hits give low values 0.982 | S. cerevisiae deletion strains, locus YPR141C, strain kar3, hits give low values 0.989 | S. cerevisiae deletion strains, locus YPR163C, strain tif3, hits give low values 0.98 | S. cerevisiae deletion strains, locus YPR167C, strain met16, hits give low values 0.999 | S. cerevisiae deletion strains, strain wtn01, hits give low values 0.98 | S. cerevisiae strains, strain wild type, hits give low values 1.01

From PubChem BioAssay AID1159580 (chemical genetic matrix, 2015)
